Here are results for eight sequences from the supplement of paper PMC6555819.

Holding throughout (experiment): PBM binding z-score (relative to random genomic background probes); higher = stronger binding; sequences stand for … in GC…GCGATTGACAGCGTAGAATGAAGG
The test system of experiment [1] is FXR:RXRa (NR concentration 270 nM, RXRa partner concentration 90 nM). In short, it runs like this: (§1)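 Custom Agilent 4×180K protein-binding microarrays carried double-stranded probes. Their 34-nt variable regions held direct-repeat seeds, single-nucleotide variants, half-site ablations and random human genomic background sequences. Arrays were incubated 1 h with ligand-free nuclear receptor dimers in PBS pH 7.4, 2% milk, 0.02% Triton X-100, 1 mM DTT, 0.2 mg/mL BSA and 0.4 mg/ml salmon testes DNA. Antibodies against each partner (one per run) detected binding, and scanned fluorescence was regression-normalized. Binding z-scores use random background probes as reference.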

In experiment [2] the test system is LXRa:RXRa (NR concentration 270 nM, RXRa partner concentration 90 nM). In short, it runs like this: as §1
The test system of experiment [3] is LXRa homodimer (NR concentration 270 nM). A digest of the protocol:
as §1

For experiment [4], the system named is LXRb:RXRa (NR concentration 270 nM, RXRa partner concentration 90 nM). A digest of the protocol: as §1
In experiment [5] the test system is PPARa:RXRa (NR concentration 270 nM, RXRa partner concentration 90 nM). A digest of the protocol:
as §1

Experiment [6] concerns PPARg:RXRa (NR concentration 180 nM, RXRa partner concentration 90 nM). In short, it runs like this: as §1
For experiment [7], the system named is PPARg:RXRa 270nM:90nM, anti-RXR (NR concentration 270 nM, RXRa partner concentration 90 nM). In short, it runs like this:
as §1

Experiment [8] relates to PPARg:RXRa 30nM:10nM, anti-RXR (NR concentration 30 nM, RXRa partner concentration 10 nM). A digest of the protocol:
as §1

Experiment [9] concerns PPARg:RXRa 90nM:30nM, anti-RXR (NR concentration 90 nM, RXRa partner concentration 30 nM). In short, it runs like this:
as §1

Experiment [10] relates to PPARg:RXRa DBDmut IVT, anti-RXR (DBD mutation: RXRa K156A/R161A, NR concentration 270 nM, RXRa partner concentration 90 nM). A digest of the protocol:
as §1

Experiment [11] deals with PPARg:RXRa IVT, anti-PPARg (NR concentration 270 nM, RXRa partner concentration 90 nM). A digest of the protocol:
as §1

Experiment [12] concerns PPARg homodimer (NR concentration 180 nM). In short, it runs like this:
as §1

Experiment [13] concerns PXR:RXRa (NR concentration 270 nM, RXRa partner concentration 90 nM). A digest of the protocol:
as §1

In experiment [14] the test system is PXR homodimer (NR concentration 270 nM). In short, it runs like this: as §1
In experiment [15] the test system is RARa:RXR (NR concentration 270 nM, RXRa partner concentration 90 nM). In short, it runs like this: as §1
Experiment [16] has as its system RARa homodimer (NR concentration 270 nM). A digest of the protocol: as §1
Experiment [17] has as its system RARb:RXRa (NR concentration 270 nM, RXRa partner concentration 90 nM). In short, it runs like this:
as §1

TCGAGTAGTTTACGGGGGCATTCAGGGATGAAGA: the PBM binding z-score came to 1.17 in [1]; 2.22 in experiment [2]; 0.776 in experiment [3]; 4.38 in experiment [4]; 2.69 in [5]; 1.11 in [6]. The PBM binding z-score turned out to be 2.83 in experiment [7]; 2.71 in [8]; 2.91 in [9]; 2.03 in [10]; 3.22 in experiment [11]; 0.685 in experiment [12]. Also, the PBM binding z-score was 2.74 in experiment [13]; 1.47 in experiment [14]; 2.36 in experiment [15]; -0.25 in experiment [16]; 2 in experiment [17].
As to CCGAGTAGGTTACGAGGGGGCATTCACTGCGAAT, the PBM binding z-score was 2.07 in experiment [1]; 7.18 in experiment [2]; 1.26 in experiment [3]; 6.21 in experiment [4]; 3.49 in experiment [5]; 2.33 in experiment [6]. Besides, the PBM binding z-score turned out to be 3.18 in experiment [7]; 1.02 in experiment [8]; 2.85 in [9]; 4.81 in [10]; 4.25 in [11]; 1.02 in [12]. For the same sequence, the PBM binding z-score in [13] was found to be 4.44; in [14], 0.728; in experiment [15] it was 2.66; in experiment [16] it was 0.267; in experiment [17], 2.12.
As for TCGAATAGGTTACGGGGGCATTCAGGGATGAAGA, the PBM binding z-score stood at 3.92 in experiment [1]; 3.9 in experiment [2]; 1.2 in experiment [3]; 5.78 in experiment [4]; 5.11 in experiment [5]; 5.71 in experiment [6]. Moreover, the PBM binding z-score in experiment [7] stood at 5.84; in [8] it was 4.46; in [9], 5.39; in [10], 4.48; in experiment [11], 5.46; in experiment [12], 2.1. Also, the PBM binding z-score was 3.82 in experiment [13]; 1.8 in experiment [14]; 3.69 in experiment [15]; 1.33 in experiment [16]; 3.33 in experiment [17].
On to TCGAGTAGGTTACGGGGGCATTGAGGGATGAAGA, for which the PBM binding z-score was 2.37 in experiment [1]; 2.69 in experiment [2]; 0.404 in [3]; 4.67 in [4]; 4.31 in experiment [5]; 6.35 in [6]. The PBM binding z-score in [7] came to 5.59; in [8] it was 3.59; in [9] it was 5.05; in experiment [10], 5.26; in experiment [11], 6.02; in experiment [12], 2.89. In addition, the PBM binding z-score in experiment [14] amounted to 1.71; in experiment [16] it was 0.325; in [17] it was 2.69.
Turning to CAGAGTAGGTTACGAGGGGGCATTCAGTGCGAAT, the PBM binding z-score in experiment [1] was determined as 3.11; in [2], 7.18; in [3], 2.11; in experiment [4] it was 6.23; in experiment [5], 3.54; in [6], 3.69. The PBM binding z-score was 4.37 in experiment [7]; 2.05 in experiment [8]; 3.3 in [9]; 5.73 in experiment [10]; 5.83 in [11]; 1.94 in experiment [12]. For the same sequence, the PBM binding z-score in experiment [13] came out at 4.86; in [14] it was 6.24; in [15], 2.83; in experiment [16], 1.21; in experiment [17], 2.45.
Consider TCGAGTAGGTTACAGGGGCATTCAGGGATGAAGA, for which the PBM binding z-score stood at 0.886 in [1]; 1.08 in experiment [2]; 0.219 in experiment [3]; 1.68 in [4]; 2.44 in experiment [5]; 2.7 in [6]. The PBM binding z-score in experiment [7] came to 2.87; in experiment [8], 1.73; in experiment [9], 2.71; in experiment [10], 3.72; in experiment [11] it was 4.1; in [12], 0.898. Besides, the PBM binding z-score stood at 1.17 in [13]; 0.587 in experiment [14]; 1.5 in [15]; 0.487 in [16]; 1.59 in [17].
TCGAGTAGGTTACGGGGGCATCCAGGGATGAAGA: the PBM binding z-score worked out at 2.12 in experiment [1]; 2.55 in experiment [2]; 0.293 in [3]; 4.73 in experiment [4]; 4.35 in [5]; 6.04 in experiment [6]. In addition, the PBM binding z-score in experiment [7] came to 6.05; in experiment [8], 3.04; in experiment [9], 5.24; in experiment [10] it was 5.07; in [11], 5.83; in [12], 2.37. Moreover, the PBM binding z-score in experiment [14] is 1.02; in experiment [15], 3.31; in [16] it was 0.18; in experiment [17] it was 2.46.
Take CTAGGTAGGTTAAGGGGGTCATTCAGTTTGAAAG: the PBM binding z-score in experiment [1] came to 4.79; in [2] it was 4.89; in [3], 2.54; in [4], 6.08; in [5] it was 5.56; in [6], 6.17. Further, the PBM binding z-score in experiment [7] amounted to 6.57; in experiment [8], 3.72; in experiment [9] it was 5.95; in experiment [10] it was 5.01; in [11] it was 5.61; in experiment [12] it was 2.95. Further, the PBM binding z-score in experiment [13] was found to be 5.85; in [14], 11.1; in experiment [15], 5.43; in experiment [16], 1.74; in experiment [17] it was 3.26.
